PubChem BioAssay AID1159580 (chemical genetic matrix, 2015)
Values joined by “and” are separate entries in the source; they are usually repeats but may differ in a detail not shown here. Equal entries are not always repeated. In all, about 5,500 compounds went through this assay and about 2,000 (36%) were called active. Another 18% or so got no clear call; they are omitted. Rule as the data show it: active = normalized growth mostly below about 0.91 (no sharp cut-off); inconclusive = no clear call, values can overlap the other calls; inactive = mostly above about 0.92. Some of the results follow.

Experiment: chemical genetic growth profiling, strain panel (AID 1159580);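 also: tested at 20 µM; growth read once vehicle control cultures reached saturation at 30 °C; 1 = growth at the plate median or of vehicle wells; lower values mean less growth of the strain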
Settings: S. cerevisiae deletion strains, growth OD

Measured: normalized growth

C[n+]1cc2c3c(ccc2c2ccc4cc5c(cc4c21)OCO5)OCO3
0.0584 (active) and 0.981 (inactive): locus YHR030C, strain SLT2, stronger effect = lower value
active: locus YAL013W, strain DEP1, stronger effect = lower value 0.06 and 0.0669 | locus YAL021C, strain ccr4, stronger effect = lower value 0.823 | locus YAL026C, strain drs2, stronger effect = lower value 0.657 | locus YAL030W, strain snc1, stronger effect = lower value 0.676 | locus YBL061C, strain skt5, stronger effect = lower value 0.627 | locus YBR009C, strain hhf1, stronger effect = lower value 0.268 | locus YBR021W, strain FUR4, stronger effect = lower value 0.146 | locus YBR023C, strain chs3, stronger effect = lower value 0.592 | locus YBR229C, strain ROT2, stronger effect = lower value 0.0617 | locus YBR231C, strain swc5, stronger effect = lower value 0.326 | locus YBR279W, strain paf1, stronger effect = lower value 0.674 | locus YCL011C, strain gbp2, stronger effect = lower value 0.34 | locus YCL016C, strain dcc1, stronger effect = lower value 0.535 | locus YCL029C, strain bik1, stronger effect = lower value 0.0684 | locus YCL061C, strain MRC1, stronger effect = lower value 0.672 | locus YCL069W, strain vba3, stronger effect = lower value 0.596 | locus YCR088W, strain abp1, stronger effect = lower value 0.802 | locus YDL005C, strain med2, stronger effect = lower value 0.711 | locus YDL035C, strain GPR1, stronger effect = lower value 0.057 | locus YDL040C, strain nat1, stronger effect = lower value 0.858 | locus YDL074C, strain BRE1, stronger effect = lower value 0.0875 | locus YDL101C, strain DUN1, stronger effect = lower value 0.0699 | locus YDL134C, strain PPH21, stronger effect = lower value 0.0603 | locus YDL192W, strain arf1, stronger effect = lower value 0.0735 | locus YDR101C, strain arx1, stronger effect = lower value 0.0711 | locus YDR137W, strain rgp1, stronger effect = lower value 0.692 | locus YDR150W, strain NUM1, stronger effect = lower value 0.0564 | locus YDR159W, strain sac3, stronger effect = lower value 0.62 | locus YDR162C, strain NBP2, stronger effect = lower value 0.0557 | locus YDR297W, strain sur2, stronger effect = lower value 0.609 | locus YDR318W, strain mcm21, stronger effect = lower value 0.0705 | locus YDR334W, strain swr1, stronger effect = lower value 0.46 | locus YDR335W, strain msn5, stronger effect = lower value 0.714 | locus YDR363W, strain ESC2, stronger effect = lower value 0.0888 | locus YDR388W, stronger effect = lower value 0.0658 | locus YDR392W, strain spt3, stronger effect = lower value 0.11 | locus YDR502C, strain sam2, stronger effect = lower value 0.0731 | locus YEL003W, strain gim4, stronger effect = lower value 0.668 | locus YEL037C, strain rad23, stronger effect = lower value 0.797 | locus YEL061C, strain CIN8 (second series), stronger effect = lower value 0.7 | locus YEL061C, strain CIN8, stronger effect = lower value 0.0546 | locus YER015W, strain faa2, stronger effect = lower value 0.516 | locus YER016W, strain bim1, stronger effect = lower value 0.788 | locus YER110C, stronger effect = lower value 0.0876 | locus YER111C, strain swi4, stronger effect = lower value 0.847 | locus YER155C, strain BEM2 (second series), stronger effect = lower value 0.442 | locus YER155C, strain BEM2, stronger effect = lower value 0.0755 | locus YER167W, strain BCK2, stronger effect = lower value 0.0605 | locus YFR010W, strain ubp6, stronger effect = lower value 0.898 | locus YGL078C, strain dbp3, stronger effect = lower value 0.907 | locus YGL086W, strain mad1, stronger effect = lower value 0.0683 | locus YGL173C, strain kem1, stronger effect = lower value 0.772 | locus YGL227W, strain vid30, stronger effect = lower value 0.519 | locus YGL240W, strain doc1, stronger effect = lower value 0.396 | locus YGL248W, strain PDE1, stronger effect = lower value 0.0602 | locus YGL253W, strain hxk2, stronger effect = lower value 0.501 | locus YGR078C, strain PAC10, stronger effect = lower value 0.0588 | locus YGR135W, strain pre9, stronger effect = lower value 0.0753 | locus YGR229C, strain SMI1, stronger effect = lower value 0.0651 | locus YGR252W, strain gcn5, stronger effect = lower value 0.18 | locus YHR013C, strain ard1, stronger effect = lower value 0.319 | locus YHR027C, strain rpn1, stronger effect = lower value 0.73 | locus YHR079C, strain IRE1 (second series), stronger effect = lower value 0.0663 | locus YHR094C, strain hxt1, stronger effect = lower value 0.0664 | locus YHR129C, strain ARP1, stronger effect = lower value 0.0634 | locus YHR142W, strain chs7, stronger effect = lower value 0.348 | locus YHR200W, strain rpn10, stronger effect = lower value 0.0675 | locus YIL066C, strain RNR3, stronger effect = lower value 0.0586 | locus YIL073C, strain SPO22, stronger effect = lower value 0.133 | locus YIL125W, strain kgd1, stronger effect = lower value 0.915 | locus YIR030C, strain dcg1, stronger effect = lower value 0.0697 | locus YJL092W, strain hpr5, stronger effect = lower value 0.793 | locus YJL095W, strain BCK1 (second series), stronger effect = lower value 0.467 | locus YJL115W, strain asf1, stronger effect = lower value 0.881 | locus YJL129C, strain trk1, stronger effect = lower value 0.309 | locus YJL134W, strain LCB3, stronger effect = lower value 0.0573 | locus YJL164C, strain tpk1, stronger effect = lower value 0.363 | locus YJL166W, strain qcr8, stronger effect = lower value 0.242 | locus YJL168C, strain set2, stronger effect = lower value 0.0819 | locus YJL187C, strain SWE1 (second series), stronger effect = lower value 0.0606 | locus YJL187C, strain SWE1, stronger effect = lower value 0.618
inactive: locus YBR171W, strain sec66, stronger effect = lower value 0.983 | locus YDL185W, strain tfp1, stronger effect = lower value 0.914 | locus YDR001C, strain nth1, stronger effect = lower value 0.928 | locus YDR069C, strain doa4, stronger effect = lower value 0.902 | locus YDR195W, strain ref2 1.09 | locus YER002W, strain NOP16, stronger effect = lower value 1.01 | locus YGL167C, strain pmr1, stronger effect = lower value 0.974 | locus YHR079C, strain IRE1, stronger effect = lower value 0.985 | locus YJL154C, strain vps35, stronger effect = lower value 0.962
0.073 (active) and 0.976 (inactive): locus YJL095W, strain BCK1, stronger effect = lower value
